Measured values from PubChem BioAssay AID1159580 (chemical genetic matrix, 2015).
The campaign covered roughly 5,500 compounds. About 2,000 (36%) were called active. Another 18% or so got no clear call; they are omitted. No stated cut-off is given here; in the data, active means normalized growth mostly below about 0.91 (no sharp cut-off); inconclusive means no clear call, values can overlap the other calls; inactive means mostly above about 0.92. Some of the results follow.

Test: chemical genetic growth profiling, strain panel (AID 1159580);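 further: tested at 20 µM; growth read once vehicle control cultures reached saturation at 30 °C; 1 = growth at the plate median or of vehicle wells; lower values mean less growth of the strain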
Details: growth OD

Measured: normalized growth

CCn1cc(C(=O)O)c(=O)c2cnc(N3CCNCC3)nc21
inactive: S. cerevisiae deletion strains, locus YKL009W, strain mrt4, active compounds read low 1.03 | S. cerevisiae deletion strains, locus YKL068W, active compounds read low 0.994 | S. cerevisiae deletion strains, locus YKL085W, strain MDH1 (second series), active compounds read low 0.984 | S. cerevisiae deletion strains, locus YKL085W, strain MDH1, active compounds read low 0.984 | S. cerevisiae deletion strains, locus YKL160W, strain elf1, active compounds read low 1.03 | S. cerevisiae deletion strains, locus YKL190W, strain CNB1, active compounds read low 1 | S. cerevisiae deletion strains, locus YKR001C, strain vps1, active compounds read low 1.02 | S. cerevisiae deletion strains, locus YKR026C, strain gcn3, active compounds read low 1.01 | S. cerevisiae deletion strains, locus YKR091W, strain srl3, active compounds read low 1 | S. cerevisiae deletion strains, locus YLL001W, strain dnm1, active compounds read low 1.01 | S. cerevisiae deletion strains, locus YLL026W, active compounds read low 1.02 | S. cerevisiae deletion strains, locus YLL041C, strain sdh2, active compounds read low 1.01 | S. cerevisiae deletion strains, locus YLR027C, strain aat2, active compounds read low 1.01 | S. cerevisiae deletion strains, locus YLR039C, strain RIC1, active compounds read low 0.942 | S. cerevisiae deletion strains, locus YLR058C, strain SHM2, active compounds read low 0.988 | S. cerevisiae deletion strains, locus YLR102C, strain apc9, active compounds read low 0.993 | S. cerevisiae deletion strains, locus YLR113W, strain HOG1, active compounds read low 1.02 | S. cerevisiae deletion strains, locus YLR221C, strain rsa3, active compounds read low 1 | S. cerevisiae deletion strains, locus YLR258W, strain gsy2, active compounds read low 1.04 | S. cerevisiae deletion strains, locus YLR262C, strain YPT6 (second series), active compounds read low 0.992 | S. cerevisiae deletion strains, locus YLR262C, strain YPT6, active compounds read low 0.975 | S. cerevisiae deletion strains, locus YLR268W, strain sec22, active compounds read low 0.991 | S. cerevisiae deletion strains, locus YLR320W, strain mms22, active compounds read low 0.968 | S. cerevisiae deletion strains, locus YLR330W, strain CHS5, active compounds read low 0.981 | S. cerevisiae deletion strains, locus YLR342W, strain FKS1 (second series), active compounds read low 0.96 | S. cerevisiae deletion strains, locus YLR342W, strain FKS1, active compounds read low 1.02 | S. cerevisiae deletion strains, locus YLR357W, strain rsc2, active compounds read low 1.01 | S. cerevisiae deletion strains, locus YLR370C, strain arc18, active compounds read low 1.02 | S. cerevisiae deletion strains, locus YLR371W, strain rom2, active compounds read low 0.981 | S. cerevisiae deletion strains, locus YLR384C, strain iki3, active compounds read low 0.999 | S. cerevisiae deletion strains, locus YLR418C, strain cdc73, active compounds read low 0.951 | S. cerevisiae deletion strains, locus YML016C, strain PPZ1, active compounds read low 0.977 | S. cerevisiae deletion strains, locus YML032C, strain rad52, active compounds read low 1 | S. cerevisiae deletion strains, locus YML120C, strain ndi1, active compounds read low 1.03 | S. cerevisiae deletion strains, locus YML124C, strain tub3, active compounds read low 0.985 | S. cerevisiae deletion strains, locus YMR058W, strain fet3, active compounds read low 1.01 | S. cerevisiae deletion strains, locus YMR078C, strain ctf18, active compounds read low 0.98 | S. cerevisiae deletion strains, locus YMR125W, strain sto1, active compounds read low 1.02 | S. cerevisiae deletion strains, locus YMR129W, active compounds read low 1.01 | S. cerevisiae deletion strains, locus YMR205C, strain PFK2, active compounds read low 1 | S. cerevisiae deletion strains, locus YMR223W, strain ubp8, active compounds read low 0.983 | S. cerevisiae deletion strains, locus YMR231W, strain pep5, active compounds read low 1.01 | S. cerevisiae deletion strains, locus YMR263W, strain SAP30, active compounds read low 1.01 | S. cerevisiae deletion strains, locus YMR307W, strain GAS1, active compounds read low 1.01 | S. cerevisiae deletion strains, locus YNL067W, strain RPL9B, active compounds read low 1.03 | S. cerevisiae deletion strains, locus YNL071W, strain lat1, active compounds read low 1.01 | S. cerevisiae deletion strains, locus YNL128W, strain TEP1, active compounds read low 0.977 | S. cerevisiae deletion strains, locus YNL153C, strain GIM3, active compounds read low 1.06 | S. cerevisiae deletion strains, locus YNL183C, strain NPR1, active compounds read low 0.997 | S. cerevisiae deletion strains, locus YNL209W, strain ssb2, active compounds read low 1 | S. cerevisiae deletion strains, locus YNL233W, strain BNI4, active compounds read low 1.02 | S. cerevisiae deletion strains, locus YNL248C, strain rpa49, active compounds read low 1.04 | S. cerevisiae deletion strains, locus YNL250W, strain rad50, active compounds read low 0.964 | S. cerevisiae deletion strains, locus YNL271C, strain bni1, active compounds read low 0.979 | S. cerevisiae deletion strains, locus YNL298W, strain CLA4, active compounds read low 0.978 | S. cerevisiae deletion strains, locus YNL307C, strain MCK1, active compounds read low 0.991 | S. cerevisiae deletion strains, locus YNL322C, strain KRE1 (second series), active compounds read low 1.04 | S. cerevisiae deletion strains, locus YNL322C, strain KRE1, active compounds read low 0.997 | S. cerevisiae deletion strains, locus YNR049C, strain mso1, active compounds read low 1.01 | S. cerevisiae deletion strains, locus YNR052C, strain pop2, active compounds read low 0.979 | S. cerevisiae deletion strains, locus YOL006C, strain TOP1, active compounds read low 1.07 | S. cerevisiae deletion strains, locus YOL012C, strain htz1 0.676 | S. cerevisiae deletion strains, locus YOL147C, strain pex11, active compounds read low 0.991 | S. cerevisiae deletion strains, locus YOR001W, strain rrp6, active compounds read low 1 | S. cerevisiae deletion strains, locus YOR061W, strain CKA2, active compounds read low 0.988 | S. cerevisiae deletion strains, locus YOR069W, strain VPS5, active compounds read low 0.984 | S. cerevisiae deletion strains, locus YOR070C, strain gyp1, active compounds read low 1.02 | S. cerevisiae deletion strains, locus YOR080W, strain dia2, active compounds read low 1.02 | S. cerevisiae deletion strains, locus YOR083W, strain WHI5, active compounds read low 0.993 | S. cerevisiae deletion strains, locus YOR106W, strain vam3, active compounds read low 1.04 | S. cerevisiae deletion strains, locus YOR136W, strain idh2, active compounds read low 0.995 | S. cerevisiae deletion strains, locus YOR144C, strain elg1, active compounds read low 0.988 | S. cerevisiae deletion strains, locus YOR184W, strain ser1, active compounds read low 1 | S. cerevisiae deletion strains, locus YOR231W, strain MKK1, active compounds read low 1.03 | S. cerevisiae deletion strains, locus YOR265W, strain rbl2, active compounds read low 1.02 | S. cerevisiae deletion strains, locus YOR270C, strain vph1, active compounds read low 1.16 | S. cerevisiae deletion strains, locus YOR290C, strain snf2, active compounds read low 1.04 | S. cerevisiae deletion strains, locus YOR316C, strain cot1, active compounds read low 0.99 | S. cerevisiae deletion strains, locus YPL051W, strain arl3, active compounds read low 1.02 | S. cerevisiae deletion strains, locus YPL078C, strain atp4, active compounds read low 1.04 | S. cerevisiae deletion strains, locus YPL106C, strain sse1, active compounds read low 1.01 | S. cerevisiae deletion strains, locus YPL240C, strain hsp82, active compounds read low 1 | S. cerevisiae deletion strains, locus YPL256C, strain CLN2, active compounds read low 1.08 | S. cerevisiae deletion strains, locus YPR119W, strain clb2, active compounds read low 0.993 | S. cerevisiae deletion strains, locus YPR141C, strain kar3, active compounds read low 0.981 | S. cerevisiae deletion strains, locus YPR163C, strain tif3, active compounds read low 0.984 | S. cerevisiae deletion strains, locus YPR167C, strain met16, active compounds read low 0.979 | S. cerevisiae deletion strains, strain wtn01, active compounds read low 0.982 | S. cerevisiae strains, strain wild type, active compounds read low 0.998
